Assay results: PubChem BioAssay (NCATS)
Results filed as inconclusive are left out. Where a call stands in place of a potency, no number is given. Activity calls are given as the source filed them. Calls follow the shape of the dose curve; as a rule, active = well fitted curve in the direction sought with a large enough effect; inconclusive = small, poorly fitted or top-dose-only effect, or another doubt; inactive = no such curve, though single readings can be large; an effect the other way counts as inactive or inconclusive.

Tests used:
[1] = Quantitative High-Throughput drug screen in 47 multiple myeloma cell lines against the NCATS MIPE library collection: Delta47_JCRB cell viability assay (AID 1918925; also: nearly all actives have a fitted effect of over 45% in size)
Outline: (§1)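 CellTiter-Glo luminescence (ATP) after 48 h compound exposure, 37C/5% CO2; 500 cells/well; MIPE 4.0 approved/investigational drugs pinned in; DMSO = 100%, media only = 0% viability.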

[2] = Quantitative High-Throughput drug screen in 47 multiple myeloma cell lines against the NCATS MIPE library collection: AMO1_DSMZ cell viability assay (AID 1918927; also: nearly all actives have a fitted effect of over 30% in size)
Outline: as §1

[3] = Quantitative High-Throughput drug screen in 47 multiple myeloma cell lines against the NCATS MIPE library collection: ARD_JJKsccE7 cell viability assay (AID 1918929)
Outline: as §1

[4] = Quantitative High-Throughput drug screen in 47 multiple myeloma cell lines against the NCATS MIPE library collection: Karpas620_DSMZ cell viability assay (AID 1918959); also: nearly all actives have a fitted effect of over 30% in size
Outline: (§2)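 Primary qHTS used for cherry-picking: cells at 500/well, library compounds for 48 h (37C, 5% CO2), luminescent ATP assay.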

[5] = Quantitative High-Throughput drug screen in 47 multiple myeloma cell lines against the NCATS MIPE library collection: KMM1_JCRB cell viability assay (AID 1918960); also: nearly all actives have a fitted effect of over 30% in size
Outline: (§3)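 Myeloma cells at 500 per well in 1536-well format treated with MIPE 4.0 library by pin transfer for 48 h at 37C, 5% CO2. Viability from ATP luminescence (CellTiter-Glo), normalized to DMSO (100%) and media-only (0%) wells.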

[6] = Quantitative High-Throughput drug screen in 47 multiple myeloma cell lines against the NCATS MIPE library collection: Karpas417_ECACC cell viability assay (AID 1918961); conditions: Karpas417 myeloma viability, CellTiter-Glo ATP luminescence, 48 h; viability (% of DMSO): at 45.8 µM (top of the series)
Outline: (§4)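 We plated 500 myeloma cells per well, pinned in MIPE 4.0 compounds, and incubated for 48 hours at 37C. ATP was then quantified with CellTiter-Glo, with DMSO and media-only wells defining 100% and 0%.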

[7] = Quantitative High-Throughput drug screen in 47 multiple myeloma cell lines against the NCATS MIPE library collection: JIM3_ECACC cell viability assay (AID 1918963; also: nearly all actives have a fitted effect of over 35% in size)
Outline: as §2

[8] = Quantitative High-Throughput drug screen in 47 multiple myeloma cell lines against the NCATS MIPE library collection: JIM1_ECACC cell viability assay (AID 1918964)
Outline: as §1

[9] = Quantitative High-Throughput drug screen in 47 multiple myeloma cell lines against the NCATS MIPE library collection: H1112_PLB cell viability assay (AID 1918967; also: nearly all actives have a fitted effect of over 30% in size)
Outline: as §1

[10] = Quantitative High-Throughput drug screen in 47 multiple myeloma cell lines against the NCATS MIPE library collection: EJM_DSMZ cell viability assay (AID 1918926; also: nearly all actives have a fitted effect of over 30% in size)
Outline: as §1

[11] = Quantitative High-Throughput drug screen in 47 multiple myeloma cell lines against the NCATS MIPE library collection: Karpas25_ECACC cell viability assay (AID 1918968; also: nearly all actives have a fitted effect of over 35% in size)
Outline: as §1

[12] = Quantitative High-Throughput drug screen in 47 multiple myeloma cell lines against the NCATS MIPE library collection: KMS27_JCRB cell viability assay (AID 1918970); conditions: KMS27 myeloma cells, CellTiter-Glo ATP viability, 48 h; viability (% of DMSO): at 45.8 µM (top of the series); also: nearly all actives have a fitted effect of over 30% in size
Outline: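 KMS27_JCRB myeloma cells, 500 per well, exposed 48 h at 37 C, 5% CO2 to MIPE 4.0 compounds. Viability from ATP by CellTiter-Glo luminescence, normalized to DMSO (100%) and medium-only (0%) wells.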

[13] = Quantitative High-Throughput drug screen in 47 multiple myeloma cell lines against the NCATS MIPE library collection: ARP1_JJKsccF8 cell viability assay (AID 1918928; also: nearly all actives have a fitted effect of over 40% in size)
Outline: as §3

[14] = Quantitative High-Throughput drug screen in 47 multiple myeloma cell lines against the NCATS MIPE library collection: JJN3_DSMZ cell viability assay (AID 1918966; also: nearly all actives have a fitted effect of over 50% in size)
Outline: as §1

[15] = Quantitative High-Throughput drug screen in 47 multiple myeloma cell lines against the NCATS MIPE library collection: INA6_PLB cell viability assay (AID 1918965; also: nearly all actives have a fitted effect of over 55% in size)
Outline: as §4

[16] = Quantitative High-Throughput drug screen in 47 multiple myeloma cell lines against the NCATS MIPE library collection: KHM11_PLB cell viability assay (AID 1918962); also: nearly all actives have a fitted effect of over 35% in size
Outline: as §2
Potency is read from the fitted curve at half-maximal effect.

| Compound | Potency [1] | Potency [2] | Potency [3] | Potency [4] | Potency [5] | Potency [6] | Potency [7] | Potency [8] | Potency [9] | Potency [10] | Potency [11] | Potency [12] | Potency [13] | Potency [14] | Potency [15] | Potency [16] |
| --- | --- | --- | --- | --- | --- | --- | --- | --- | --- | --- | --- | --- | --- | --- | --- | --- |
| CO[C@H]1/C=C\O[C@@]2(C)Oc3c(C)c(O)c4c(O)c(c5c(nc6cc(C)ccn65)c4c3C2=O)NC(=O)C(C)=CC=C[C@H](C)[C@H](O)[C@@H](C)[C@@H](O)[C@@H](C)[C@H](OC(C)=O)[C@H]1C | 11.8 µM (active) | 16.6 µM (active) | 18.7 µM (active) | 18.7 µM (active) | 18.7 µM (active) | 0.833 µM (active) | inactive | 18.7 µM (active) | inactive |  |  |  |  |  |  |  |
| O=C1CN2Cc3c(ccc(Cl)c3Cl)N=C2N1 |  | inactive | inactive | inactive | inactive |  |  | inactive | 29.6 µM (active) | inactive | 26.4 µM (active) |  |  |  |  |  |
| COc1cc(N2CCN(C)CC2)ccc1Nc1nc(N)c(C(=O)c2c(Cl)cccc2Cl)s1 |  | 18.7 µM (active) |  |  | 18.7 µM (active) |  |  |  | inactive | 23.5 µM (active) |  | 23.5 µM (active) |  |  |  |  |
| COc1ccc2ccc(=O)oc2c1CC=C(C)C |  | 13.2 µM (active) |  | 16.6 µM (active) |  |  | inactive |  |  | 1.48 µM (active) | 20.9 µM (active) | 18.7 µM (active) | 8.33 µM (active) | 11.8 µM (active) |  |  |
| CC1C(=O)OC2C(O)C34C5CC(C(C)(C)C)C36C(OC(=O)C6O)OC4(C(=O)O5)C12O (stereo unspecified) |  |  |  | inactive | inactive |  | inactive | inactive | inactive | inactive | inactive | inactive |  | inactive | inactive |  |
| COc1ccc(-c2oc3c(CC=C(C)C)c(O)cc(O)c3c(=O)c2O)cc1 |  |  | inactive | inactive | inactive |  | inactive | inactive | 16.6 µM (active) | 18.7 µM (active) | 14.8 µM (active) | inactive |  |  | 16.6 µM (active) |  |
| CC[C@H](C=C[C@@H](C)[C@H]1CC[C@H]2[C@@H]3CC=C4C[C@@H](O)CC[C@]4(C)[C@@H]3CC[C@]12C)C(C)C |  |  | inactive | inactive | inactive |  |  |  | inactive | 7.24 µM (active) | inactive | inactive | inactive | inactive | 1.62 µM (active) | inactive |
| NCC1CCC(C(=O)O)CC1 (stereo unspecified) |  | inactive | inactive | inactive | inactive |  | inactive |  | inactive | inactive | inactive |  | inactive |  | inactive | 4.18 µM (active) |
| CO[C@@H]1C(N(C)C(=O)c2ccccc2)C[C@H]2O[C@]1(C)n1c3ccccc3c3c4c(c5c6ccccc6n2c5c31)C(=O)NC4=O (stereo partly specified) | 1.87 µM (active) |  |  | inactive |  |  | 6.62 µM (active) |  |  |  |  |  |  |  | 1.48 µM (active) |  |
| C=C1c2cccc(O)c2C(O)=C2C(=O)[C@@]3(O)C(O)=C(C(N)=O)C(=O)[C@@H](N(C)C)[C@@H]3[C@@H](O)[C@H]12 |  | inactive |  | inactive | inactive |  | 16.6 µM (active) |  | 11.8 µM (active) | 9.35 µM (active) | 14.8 µM (active) | inactive | 23.5 µM (active) |  | 13.2 µM (active) |  |
| Cc1cc(OCCCS(C)(=O)=O)cc(C)c1-c1cccc(COc2ccc3c(c2)OC[C@H]3CC(=O)O)c1 |  |  | inactive | 5.9 µM (active) |  |  | 14.8 µM (active) | inactive | 20.9 µM (active) | inactive |  |  |  | 11.8 µM (active) |  |  |
| CNC(=O)[C@H](Cc1ccccc1)NC(=O)[C@H](CC(C)C)[C@H](CSc1cccs1)C(=O)NO | 18.7 µM (active) |  |  |  |  |  |  |  | 20.9 µM (active) |  | 16.6 µM (active) | inactive |  |  |  | inactive |
| CC1(C)[C@H]2CC[C@]3(C)[C@@H](C(=O)C=C4[C@@H]5C[C@@](C)(C(=O)O)CC[C@]5(C)CC[C@]43C)[C@@]2(C)CC[C@@H]1O |  |  | inactive | inactive | inactive | inactive | inactive |  | inactive | inactive |  |  | inactive |  | inactive |  |
| CC(C)(CO)[C@@H](O)C(=O)NCCC(=O)O |  | inactive | inactive | inactive | inactive |  | inactive |  | inactive | inactive | inactive |  | 1.66 µM (active) | inactive |  |  |
| COc1c(C)c2c(c(O)c1CC=C(C)CCC(=O)OCCN1CCOCC1)C(=O)OC2 |  | 0.372 µM (active) | 1.18 µM (active) | inactive |  |  |  |  | 3.32 µM (active) | inactive | 4.18 µM (active) | 2.09 µM (active) |  |  | 1.87 µM (active) |  |
| Clc1ccc(COC(Cn2ccnc2)c2ccc(Cl)cc2Cl)c(Cl)c1 (stereo unspecified) |  | 23.5 µM (active) | 23.5 µM (active) | 20.9 µM (active) | 18.7 µM (active) |  | 20.9 µM (active) | 26.4 µM (active) | 18.7 µM (active) | 20.9 µM (active) | 18.7 µM (active) |  | 18.7 µM (active) |  | 20.9 µM (active) |  |
